The whole screen tested about 310,000 compounds, of which about 2,200 (0.71%) showed an effect of 50% or more. Effects have a minus sign here. For the sample, strong results were picked, then their nearest neighbours and some compounds at random.
Biological target: human ether-à-go-go-related gene (hERG) potassium channel (human, UniProt Q12809)
Assay: primary screen, population patch clamp on CHO cells stably expressing hERG; higher = less effect of the substance

human ether-à-go-go-related gene (hERG) potassium channel, sequence (Q12809 whole entry, looked up): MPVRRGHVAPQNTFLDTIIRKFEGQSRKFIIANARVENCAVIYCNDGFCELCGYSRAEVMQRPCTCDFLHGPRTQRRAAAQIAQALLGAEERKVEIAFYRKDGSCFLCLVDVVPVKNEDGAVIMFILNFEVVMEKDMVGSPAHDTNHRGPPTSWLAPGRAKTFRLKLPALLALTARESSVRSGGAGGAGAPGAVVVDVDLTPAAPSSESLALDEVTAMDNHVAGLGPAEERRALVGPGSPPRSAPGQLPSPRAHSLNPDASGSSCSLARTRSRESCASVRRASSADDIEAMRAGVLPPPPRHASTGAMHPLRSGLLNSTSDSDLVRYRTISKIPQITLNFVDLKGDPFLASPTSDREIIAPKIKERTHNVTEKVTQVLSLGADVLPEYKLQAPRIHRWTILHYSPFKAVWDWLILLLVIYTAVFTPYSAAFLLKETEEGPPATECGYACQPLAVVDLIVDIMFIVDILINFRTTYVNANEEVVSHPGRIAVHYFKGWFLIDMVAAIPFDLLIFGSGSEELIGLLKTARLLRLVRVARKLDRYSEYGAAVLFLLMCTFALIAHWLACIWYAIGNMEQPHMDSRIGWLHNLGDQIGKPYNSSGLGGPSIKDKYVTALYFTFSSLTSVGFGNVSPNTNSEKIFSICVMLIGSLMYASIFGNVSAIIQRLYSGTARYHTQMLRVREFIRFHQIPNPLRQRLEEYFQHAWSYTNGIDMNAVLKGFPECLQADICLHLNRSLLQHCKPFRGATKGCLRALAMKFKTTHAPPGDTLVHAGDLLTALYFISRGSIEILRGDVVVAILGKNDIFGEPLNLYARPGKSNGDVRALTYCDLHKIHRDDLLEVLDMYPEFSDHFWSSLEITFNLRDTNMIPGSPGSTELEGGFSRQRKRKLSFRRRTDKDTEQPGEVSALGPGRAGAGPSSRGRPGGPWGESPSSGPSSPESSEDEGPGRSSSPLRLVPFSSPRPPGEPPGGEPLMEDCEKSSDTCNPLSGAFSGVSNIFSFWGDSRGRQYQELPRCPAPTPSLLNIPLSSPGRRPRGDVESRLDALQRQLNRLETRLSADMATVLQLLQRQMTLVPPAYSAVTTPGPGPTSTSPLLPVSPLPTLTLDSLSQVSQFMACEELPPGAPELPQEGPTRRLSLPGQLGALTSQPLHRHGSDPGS

SMILES | hERG current change (%, negative = inhibition) at 1uM [%]
CCCN(CC(=O)Nc1cc(C)on1)S(=O)(=O)c1cccc(C(F)(F)F)c1 | 11.3
CC1CCCN(CCCNC(=O)c2nn(C)c3c2CSc2ccccc2-3)C1 (centres unmarked) | -66.2
O=C(c1ccc(F)cc1)C1CCN(Cc2ccc(F)cc2)CC1 | 2.51
COc1ccccc1C(=O)N/C(=C/c1ccc(Br)cc1)C(=O)NCCO | 1.21
CCOc1ccc(CCNC(=O)COC(=O)/C=C/c2ccco2)cc1OCC | 15.9
C#CCCOC(=O)N1C2=NC(C(=O)OC)=C(C(=O)OC)[C@@H]3N(C)c4ccc(OC)cc4[C@]23C[C@H]1C(=O)OC | -0.338
O=C(CCN1CCN(C/C=C/c2ccccc2)CC1)Nc1ccccc1F.O=C(O)C(=O)O | -81.2
O=C(c1ccc(F)cc1)N1CCN(Cc2ccccc2)CC1 | 10.5
CCOC(=O)C1=C(C)NC(C)=C(C(=O)OCC)C1c1ccc(Br)o1 | 9.3
OCCC1CN(Cc2cccc(-c3ccco3)c2)CCN1Cc1ccsc1 (centres unmarked) | -17.3
Clc1ccc2[nH]c3c(NCCN4CCOCC4)ncnc3c2c1 | -2.76
CN(C)c1ccc(C(CNC(=O)c2ccco2)N2CCCC2)cc1 (centres unmarked) | 13.2
CC(C)C(OC(=O)c1cccs1)C(=O)NCc1ccco1 (centres unmarked) | 12.2
CC(=O)c1ccc(NC(=O)CSc2n[nH]c(-c3cccnc3)n2)cc1 | 14.1
COc1ccc(CCN(C(=O)c2ccc(F)cc2)C2=CC3CCC(C2)N3C)cc1OC.Cl (centres unmarked) | -22.6
COc1cc(OC)cc(C(=O)Nc2cccc3cccnc23)c1 | 19.3
O=[N+]([O-])c1ccc(OCCCCN2CCCCC2)cc1 | -59.4
Cc1occc1-c1nnc(SCC(=O)NC2CCCC2)n1C | 13.5
COc1ccc(-n2c(-c3cccc(C)c3[N+](=O)[O-])n[nH]c2=S)cc1 | 7.34
N=c1c(C(=O)NCC2CCCO2)cc2c(=O)n3ccccc3nc2n1Cc1ccc(F)cc1 (centres unmarked) | -82.7
COc1ccc(F)c(CN2CCCC(CO)(Cc3cccc(Cl)c3)C2)c1 (centres unmarked) | 11.8

SMILES | hERG current change (%, negative = inhibition) at 1uM [%]
CCOC(=S)SCC(=O)Nc1nc(-c2ccc(Br)cc2)cs1 | -92
CCOCCCN(C)C1CCN(C(=O)c2oc3ccccc3c2NC(=O)Cc2ccc([N+](=O)[O-])cc2)CC1 | -89.1
N=c1c2c(-c3ccccc3)c(-c3ccccc3)n(Cc3ccco3)c2ncn1Cc1ccccc1 | -4.13
CCC1(CC)NC(=O)N(CC(=O)Nc2ccc(S(=O)(=O)N3CCOCC3)cc2)C1=O | 3.3
Cc1ccc(Cn2nnnc2CN2CCC(c3nc4ccc(Cl)cc4[nH]3)CC2)cc1 | 4.97
CCOC(=O)C1(Cc2cccc(OC)c2)CCN(Cc2cc(OC)ccc2OC)CC1 | -7.48
CSc1ccc(/C=N/NC(=O)CN2CCN(Cc3ccc(Cl)cc3)CC2)cc1 | 2.29
CCN1CCN(c2ccc(S(=O)(=O)N3CCCCC3)cc2NC(=O)c2ccc(OC(F)F)cc2)CC1 | -56.4
O=[N+]([O-])c1ccc2oc(C3CCCCC3)nc2c1 | 14.4
CC(=O)CCc1ccc(OCCCCN2CCC(Cc3ccccc3)CC2)cc1.O=C(O)C(=O)O | -68.3
O=C(CN1CCN(Cc2ccc(Cl)cc2)C1=O)NCCCN1CCN(c2ccc(F)cc2)CC1 | -36.8
Cc1ccc(NC(=O)CSc2sc3c(O)cc(=O)[nH]c3c2C#N)cc1C | 0.874
CC(C)C(=O)Nc1ccc(NC(=O)c2ccccn2)cn1 | 12.6
C[C@H]1CN=C(N(C)C)N1CCC1CCCCC1 | 13.6
Cl.OC(CN1C2=NCCCN2c2ccccc21)c1ccc(Cl)cc1 (centres unmarked) | -76.2
N=c1c(C(=O)NCc2ccc(F)cc2)cc2c(=O)n3ccccc3nc2n1CCCN1CCOCC1 | -91.8
Cc1ccc(CCC(=O)Nc2ccccc2F)s1 | 4.84
COc1ccc(C(=O)N2CCN(Cc3ccccc3)CC2)cc1[N+](=O)[O-] | -22.3
COc1ccc(CNC(=O)C2(CC3CC(c4ccccc4)=NO3)CCN(C(=O)OC(C)(C)C)CC2)cc1 (centres unmarked) | 2.59
O=c1c([N+](=O)[O-])c(N2CCCC2)c2ccccc2n1-c1ccccc1 | 4.99
CCOc1ccccc1CN1CCN(CCCc2ccccc2)CC1CCO (centres unmarked) | -30

SMILES | hERG current change (%, negative = inhibition) at 1uM [%]
Cc1cc(C)c2cc(C(=O)N3CCC(N4CCCCC4)CC3)[nH]c2c1 | -58.8
O=C(C1CCN(C2CC(=O)N(c3ccc(Cl)cc3)C2=O)CC1)N1CCOCC1 (centres unmarked) | 2.01
Cc1ccc(C(=O)NCCNS(=O)(=O)c2ccccc2)cc1 | -1.17
CN(C)c1ccc(/C=N/NC(=O)c2ccn(C)n2)cc1 | 9.92
O=C1CCN(C(=O)Cc2ccccc2[N+](=O)[O-])CC1 | 14.3
Cc1ccc(N2C(=O)C3CC(c4ccccc4)=C4C5C=CC(C6C(=O)N(c7ccc(C)cc7)C(=O)C56)C4C3C2=O)cc1 (centres unmarked) | -74.5
CC(=O)N1CCN(Cc2nc3cc([N+](=O)[O-])ccc3n2C)CC1 | 14
O=C(Nc1ccc(Cl)cc1)c1cc(S(=O)(=O)N2CCOCC2)cs1 | -7.43
CC[n+]1ccc(C(=O)NCc2ccccc2)cc1.[Cl-] | 12.3
CN(C)CCCOC(=O)c1ccc(Br)cc1 | -6.15
O=C(CCCNC(=O)/C(=C/c1ccc(Br)cc1)NC(=O)c1ccccc1)OCc1ccccc1 | -2.58
Cn1c(CN2CCN(C(=O)c3ccccc3)CC2)nc2cc([N+](=O)[O-])ccc21 | -29.6
COc1ccc(S(=O)(=O)N2CCOCC2)cc1NC(=O)c1cccc(Cl)c1 | 6.86
COc1ccc(Nc2nc(N3CCCCC3)nc3ccccc23)c(OC)c1 | -12.1
Cc1ccc(C(=O)C2CCN(CC(=O)N3CCN(c4ccc(F)cc4)CC3)CC2)cc1 | -66.5
Cc1ccc2[nH]c(=O)c(CN(CCCN(C)C)C(=O)Nc3cccc(Cl)c3)cc2c1 | -26.3
Cc1ccc2[nH]c3c(=O)n(CCN4CCOCC4)cnc3c2c1 | 6.2
COc1cc(/C=C2\SC(N3CCc4ccccc4C3)=NC2=O)cc(OC)c1OC | 5.93
O=C(NCCN1CCOCC1)c1cccc(Cl)c1 | 2.76
Cc1ccc(CS(=O)(=O)c2ncn[nH]2)cc1 | 21
Cc1ccc(OCCNC(=O)CNC(=O)c2ccc(C)c(C)c2)cc1 | 4.24

SMILES | hERG current change (%, negative = inhibition) at 1uM [%]
Cl.Nc1ccc2c(c1)OCCOCCOCCOCCOCCO2 | -12.2
CCn1c(SCc2nc(CC(=O)Nc3ccccc3OC)no2)nnc1-c1cccs1 | -19.1
CCOc1ccc(N(C(=O)CNS(=O)(=O)c2ccccc2)C(CC)C(=O)NCc2ccco2)cc1 (centres unmarked) | 4.35
O=C(NCCN1CCN(C(=O)c2cccs2)CC1)C(=O)Nc1ccc(Br)cc1 | -44.8
O=C(OCc1nnc(-c2ccc([N+](=O)[O-])cc2)o1)C1CC(=O)N(CCc2ccccc2)C1 (centres unmarked) | -17.8
CCOc1cc(N2CCOCC2)c(OCC)cc1NCC(=O)N1CCN(Cc2ccccc2)CC1.Cl | 9.92
Cc1ccc2[nH]c3c(=O)n(CCN4CCNCC4)cnc3c2c1 | 18.5
C[C@@H](C(=O)NC1CCN(Cc2ccccc2)CC1)N1C(=O)N2CCc3c([nH]c4ccccc34)[C@@]2(C)C1=O | -62.1
CC(C)CC(=O)N1CCC(N(CCc2ccccc2)Cc2ccccc2)CC1.O=C(O)C(=O)O | 7.09
COc1ccc([N+](=O)[O-])cc1N(CC(O)CN1CCCCC1)S(=O)(=O)c1ccccc1 (centres unmarked) | 2.16
Cc1ccc2nc3c(cc(C(=O)NC4CCCC4)c(=N)n3CCCn3ccnc3)c(=O)n2c1 | -2.46
c1ccc(-c2nc(NC3CCCC3)c3ccccc3n2)cc1 | 18.4
COc1ccc(N(C(=O)c2ccc(Cl)cc2)C2=CC3CCC(C2)N3C)cc1.Cl (centres unmarked) | -76.1
COc1ccc(N2CCN(C(=O)/C=C/c3ccco3)CC2)cc1 | 6.52
CCOC(=O)c1c(CN(CC)CC)oc2ccc(OC)cc12 | -25.8
CSCC(C)N1CCC(CO)(CCCc2ccccc2)CC1 (centres unmarked) | -11.2
Cl.Nc1ccc(-c2nc3c(ccc4ccccc43)[nH]2)cc1 | 16.3
O=C(NC1CC2CCCC(C1)N2S(=O)(=O)c1ccccc1)c1ccccc1 (centres unmarked) | -9.46
CCOc1cc(C2C3=C(CC(C)(C)CC3=O)N(CCCOC)C3=C2C(=O)CC(C)(C)C3)ccc1O | 14
CCn1cc(C2N3CC4(C)CN2CC(C)(C3)C4=O)c2ccccc21 (centres unmarked) | 4.63
